# Measured values as given in the supplement of paper PMC9694430.
# Where a name gives a salt, the structure may show the parent alone.
# Tested on: LOC_OS05G16824-cb004
# Test: thermal shift delta Tm vs DMSO control; higher = stronger stabilization (binding)
# Details: 12.5 µM; protein concentration 2 µM
# Summary of the method: (§1)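 Purified, E. coli-expressed rice kinase domain constructs were tested by differential scanning fluorimetry in 96-well plates: 19.5 μl of 2 μM kinase in 100 mM potassium phosphate pH 7.5, 150 mM NaCl, 10% glycerol, 5 × SYPRO Orange, plus compound in DMSO. Fluorescence was read from 25°C to 95°C at 0.05°C/s. Melting temperatures came from Boltzmann fits, and the shift is the triplicate mean relative to protein with DMSO alone.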
row,SMILES,thermal shift delta Tm [°C]
1,CC(C)(C)c1cnc(CSc2cnc(NC(=O)C3CCNCC3)s2)o1,-1.08
2,CN(C)C/C=C/C(=O)Nc1cc2c(Nc3ccc(F)c(Cl)c3)ncnc2cc1O[C@H]1CCOC1 [Afatinib (BIBW2992) Dimaleate],-0.29
3,O=C1c2c(O)cc(O)cc2OC(c2ccc(O)c(O)c2)C1O (centres undefined) [Taxifolin (Dihydroquercetin)],-0.02
4,CCN(CC)CCNC(=O)c1c(C)[nH]c(/C=C2\C(=O)Nc3ccc(F)cc32)c1C [Sunitinib Malate],13.1
5,COc1cc(Nc2ncc(F)c(Nc3ccc4c(n3)N(COP(=O)(O)O)C(=O)C(C)(C)O4)n2)cc(OC)c1OC [Fostamatinib (R788)],12
6,CC(C)(C)c1nc(-c2ccc(NC(=O)Nc3cccc(C(F)(F)F)c3)c3ccccc23)c2c(N)nccn12 [kira6],9.24
7,CNC(=O)c1cc(Oc2ccc(NC(=O)Nc3ccc(Cl)c(C(F)(F)F)c3)cc2)ccn1 [Sorafenib Tosylate],1.35
8,CC(=O)Nc1nc(C)c(-c2ccc(Cl)c(S(=O)(=O)NCCO)c2)s1,0.69
9,CCc1nc(-c2cccc(C)c2)c(-c2ccnc(NC(=O)c3ccccc3)c2)s1,-0.96
10,C[C@@]1(C(=O)Nc2ccc(F)nc2)CCCN1c1nc(Nc2cc(C3CC3)n[nH]2)c2cccn2n1,7.72
11,COc1ccc(Cl)cc1NC(=O)Nc1cc(C)nc2ccccc12,0.17
12,C=CC(=O)Nc1cccc(Nc2nc(Nc3ccc(OCCOC)cc3)ncc2F)c1,5.6
13,CC(C)c1c2cc(-c3ccnc(NC4CCC(NC5CCOCC5)CC4)n3)ccc2nn1C (centres undefined),-6.14
14,C[C@H]1CNC(=O)c2cnn3ccc(nc23)N[C@H](C)c2cc(F)ccc2O1,12.5
15,Cn1cc(-c2ccc3c(c2)CCN3C(=O)Cc2cccc(C(F)(F)F)c2)c2c(N)ncnc21,1.91
16,Cn1c(=O)c(F)c(Nc2ccc(I)cc2F)c2c(=O)n(C[C@@H](O)CO)cnc21,-1.32
17,CNC(=O)c1cccc(-c2ccc3c(N4CCOC[C@@H]4C)nc(N4CCOC[C@@H]4C)nc3n2)c1 [Vistusertib (AZD2014)],-6.13
18,Cc1nc(Nc2cnn(C3CCNCC3)c2)nc2c1N(C)C(=O)c1cc3ccccc3cc1N2C,3.82
19,COc1cc2/c(=N/c3ccc(Br)cc3F)nc[nH]c2cc1OCC1CCN(C)CC1 [Vandetanib (ZD6474)],2.5

row,SMILES,thermal shift delta Tm [°C]
1,CCn1c(C(=O)N(C2CC2)C2CC2)cc2c3c(ncn3C)c(Nc3cc(C)n(C)n3)nc21,2.92
2,OCCn1cc(-c2cnc3nnn(Cc4ccc5ncccc5c4)c3n2)cn1,-2.44
3,N#CC[C@H](C1CCCC1)n1cc(-c2ncnc3[nH]ccc23)cn1,1.27
4,CCn1nc(C2CCN(C(=O)CCO)CC2)nc1-c1cnc(N)c(-c2nnc(C(C)(C)C)o2)n1,1.95
5,CC(C)(C)c1cc(NC(=O)Nc2ccc(Oc3ccnc4[nH]c(=O)cnc34)cc2F)n(-c2ccccc2)n1,0.62
6,CO[C@H]1CC[C@H](N2C(=O)CNc3ncc(-c4ccc(C(C)(C)O)nc4)nc32)CC1,-2.4
7,CC[C@@H]1C(=O)N(C)c2cnc(Nc3ccc(C(=O)N[C@H]4CC[C@H](N5CCN(CC6CC6)CC5)CC4)cc3OC)nc2N1C(C)C [Volasertib (BI 6727)],2.5
8,COc1ccc2c(c1)[C@]1(C[C@H]1c1ccc3c(/C=C/c4ccc(CN5C[C@@H](C)O[C@@H](C)C5)cc4)n[nH]c3c1)C(=O)N2,9.09
9,O=C(Nc1nc2cccc(-c3ccc(CN4CCS(=O)(=O)CC4)cc3)n2n1)C1CC1 [Filgotinib (GLPG0634)],1.83
10,CCn1c(-c2nonc2N)nc2c(C#CC(C)(C)O)ncc(OC[C@H]3CCCNC3)c21,-1.28
11,Cc1cnc(Nc2ccc(OCCN3CCCC3)cc2)nc1Nc1cccc(S(=O)(=O)NC(C)(C)C)c1,6.93
12,Cc1cc(Nc2cc(N3CCN(C)CC3)nc(/C=C/c3ccccc3)n2)n[nH]1 [ENMD-2076 L-(+)-Tartaric acid],10.9
13,CC#CC(=O)N1CC[C@@H](n2c(=O)n(-c3ccc(Oc4ccccc4)cc3)c3c(N)ncnc32)C1 [ONO-4059 (GS-4059) hydrochloride],-5.29
14,CCN1CCN(Cc2ccc(Nc3ncc(F)c(-c4cc(F)c5nc(C)n(C(C)C)c5c4)n3)nc2)CC1,3.33
15,CN(C)C[C@@H]1CCn2cc(c3ccccc32)C2=C(C(=O)NC2=O)c2cn(c3ccccc23)CCO1,2.45
16,CN1CCN(Cc2ccc(NC(=O)Nc3ccc(Oc4ccnc(N)n4)cc3)cc2C(F)(F)F)CC1,-5.04
17,O=C(NOCCO)c1ccc2cncn2c1Nc1ccc(I)cc1F,-1.92
18,CCCCCCCCCCCCc1ccc(S(=O)(=O)Nc2nncs2)cc1,-2.07

# Tested on: LOC_OS05G28520-cb001
# Test: as above
# Details: 12.5 µM; protein concentration 2 µM
# Summary of the method: as §1
row,SMILES,thermal shift delta Tm [°C]
1,CC(C)(C)c1cnc(CSc2cnc(NC(=O)C3CCNCC3)s2)o1,0.48
2,CN(C)C/C=C/C(=O)Nc1cc2c(Nc3ccc(F)c(Cl)c3)ncnc2cc1O[C@H]1CCOC1 [Afatinib (BIBW2992) Dimaleate],0.44
3,O=C1c2c(O)cc(O)cc2OC(c2ccc(O)c(O)c2)C1O (centres undefined) [Taxifolin (Dihydroquercetin)],0.61
4,CCN(CC)CCNC(=O)c1c(C)[nH]c(/C=C2\C(=O)Nc3ccc(F)cc32)c1C [Sunitinib Malate],1.41
5,COc1cc(Nc2ncc(F)c(Nc3ccc4c(n3)N(COP(=O)(O)O)C(=O)C(C)(C)O4)n2)cc(OC)c1OC [Fostamatinib (R788)],0.41
6,CC(C)(C)c1nc(-c2ccc(NC(=O)Nc3cccc(C(F)(F)F)c3)c3ccccc23)c2c(N)nccn12 [kira6],0.74
7,CNC(=O)c1cc(Oc2ccc(NC(=O)Nc3ccc(Cl)c(C(F)(F)F)c3)cc2)ccn1 [Sorafenib Tosylate],1.33
8,CC(=O)Nc1nc(C)c(-c2ccc(Cl)c(S(=O)(=O)NCCO)c2)s1,0.59
9,CCc1nc(-c2cccc(C)c2)c(-c2ccnc(NC(=O)c3ccccc3)c2)s1,0.55
10,C[C@@]1(C(=O)Nc2ccc(F)nc2)CCCN1c1nc(Nc2cc(C3CC3)n[nH]2)c2cccn2n1,1.51
11,COc1ccc(Cl)cc1NC(=O)Nc1cc(C)nc2ccccc12,0.38
12,C=CC(=O)Nc1cccc(Nc2nc(Nc3ccc(OCCOC)cc3)ncc2F)c1,1.99
13,CC(C)c1c2cc(-c3ccnc(NC4CCC(NC5CCOCC5)CC4)n3)ccc2nn1C (centres undefined),0.56
14,C[C@H]1CNC(=O)c2cnn3ccc(nc23)N[C@H](C)c2cc(F)ccc2O1,0.06
15,Cn1cc(-c2ccc3c(c2)CCN3C(=O)Cc2cccc(C(F)(F)F)c2)c2c(N)ncnc21,0.55
16,Cn1c(=O)c(F)c(Nc2ccc(I)cc2F)c2c(=O)n(C[C@@H](O)CO)cnc21,0.23
17,CNC(=O)c1cccc(-c2ccc3c(N4CCOC[C@@H]4C)nc(N4CCOC[C@@H]4C)nc3n2)c1 [Vistusertib (AZD2014)],-0.26
18,Cc1nc(Nc2cnn(C3CCNCC3)c2)nc2c1N(C)C(=O)c1cc3ccccc3cc1N2C,0.38
19,COc1cc2/c(=N/c3ccc(Br)cc3F)nc[nH]c2cc1OCC1CCN(C)CC1 [Vandetanib (ZD6474)],0.62

row,SMILES,thermal shift delta Tm [°C]
1,CCn1c(C(=O)N(C2CC2)C2CC2)cc2c3c(ncn3C)c(Nc3cc(C)n(C)n3)nc21,0.88
2,OCCn1cc(-c2cnc3nnn(Cc4ccc5ncccc5c4)c3n2)cn1,0.66
3,N#CC[C@H](C1CCCC1)n1cc(-c2ncnc3[nH]ccc23)cn1,0.17
4,CCn1nc(C2CCN(C(=O)CCO)CC2)nc1-c1cnc(N)c(-c2nnc(C(C)(C)C)o2)n1,0.66
5,CC(C)(C)c1cc(NC(=O)Nc2ccc(Oc3ccnc4[nH]c(=O)cnc34)cc2F)n(-c2ccccc2)n1,0.57
6,CO[C@H]1CC[C@H](N2C(=O)CNc3ncc(-c4ccc(C(C)(C)O)nc4)nc32)CC1,0.49
7,CC[C@@H]1C(=O)N(C)c2cnc(Nc3ccc(C(=O)N[C@H]4CC[C@H](N5CCN(CC6CC6)CC5)CC4)cc3OC)nc2N1C(C)C [Volasertib (BI 6727)],-0.32
8,COc1ccc2c(c1)[C@]1(C[C@H]1c1ccc3c(/C=C/c4ccc(CN5C[C@@H](C)O[C@@H](C)C5)cc4)n[nH]c3c1)C(=O)N2,0.02
9,O=C(Nc1nc2cccc(-c3ccc(CN4CCS(=O)(=O)CC4)cc3)n2n1)C1CC1 [Filgotinib (GLPG0634)],0.76
10,CCn1c(-c2nonc2N)nc2c(C#CC(C)(C)O)ncc(OC[C@H]3CCCNC3)c21,0.27
11,Cc1cnc(Nc2ccc(OCCN3CCCC3)cc2)nc1Nc1cccc(S(=O)(=O)NC(C)(C)C)c1,0.76
12,Cc1cc(Nc2cc(N3CCN(C)CC3)nc(/C=C/c3ccccc3)n2)n[nH]1 [ENMD-2076 L-(+)-Tartaric acid],5.68
13,CC#CC(=O)N1CC[C@@H](n2c(=O)n(-c3ccc(Oc4ccccc4)cc3)c3c(N)ncnc32)C1 [ONO-4059 (GS-4059) hydrochloride],0.56
14,CCN1CCN(Cc2ccc(Nc3ncc(F)c(-c4cc(F)c5nc(C)n(C(C)C)c5c4)n3)nc2)CC1,0.73
15,CN(C)C[C@@H]1CCn2cc(c3ccccc32)C2=C(C(=O)NC2=O)c2cn(c3ccccc23)CCO1,0.65
16,CN1CCN(Cc2ccc(NC(=O)Nc3ccc(Oc4ccnc(N)n4)cc3)cc2C(F)(F)F)CC1,0.9
17,O=C(NOCCO)c1ccc2cncn2c1Nc1ccc(I)cc1F,0.09
18,CCCCCCCCCCCCc1ccc(S(=O)(=O)Nc2nncs2)cc1,0.11
